This is a sample that favours compounds with a hit; in the whole collection about 4.8% have one here.
SMARCA2 act: activators of SMARCA2 function; MG213 cells, MMTV-luciferase reporter, dexamethasone, overnight; activation, % at 9.1 µM; 370,000 compounds, 1% hits; in the data active = activation above about 7.8%
ssDAF-12 act: S. stercoralis DAF-12 activation, primary screen | activation, % at 6.8 µM | 370,000 compounds, 1% hits | HEK293 ssDAF-12/GRIP1 lit1-tk-luc reporter, luminescence; % of 3 µM dafachronic acid response;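 active = activation above the mean over all tested compounds plus 3 SD, cut at about 0.9% in these data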
hgDAF-12 ag: hgDAF-12 agonism, primary luciferase screen. AID 687014. HEK293 GAL4-hgDAF12 UAS-luciferase reporter, agonist luminescence; normalized to butyrate control. 370,000 compounds, 1.8% hits. activation, % at 6.8 µM;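 active = activation above a cutoff set at the mean of all screened compounds plus 3 SD, cut at about 10% in these data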
hcDAF-12 act: H. contortus DAF-12 activation, primary screen; activation, % at 6.8 µM; 370,000 compounds, 1.4% hits; HEK293 hcDAF-12 lit1-tk-luc reporter, luminescence; 0% DMSO, 100% Δ7-dafachronic acid;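 active = activation above the mean of all tested compounds plus 3 SD, cut at about 5.5% in these data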
DAX1 inh-1: blocks DAX1 repression of SF-1 activated StAR promoter. HEK293T StAR-luciferase reporter, SF-1/DAX-1 repression relief. inhibition, % at 6.8 µM. 370,000 compounds, 1.1% hits;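 active = inhibition above the mean over all tested compounds plus 3 SD, cut at about 3.6% in these data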;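 note: higher inhibition means more luminescence from relief of DAX-1 repression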
DAX1 inh-2: NR0B1 (DAX1) inhibition. 340,000 compounds, 0.99% hits. AID 504766. inhibition, % at 6.75 µM. HEK293 Gal4-DAX1 luciferase reporter, luminescence;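 active = inhibition above the mean over all tested compounds plus 3 SD, cut at about 4.2% in these data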;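 note: inhibition shows as a rise in luminescence from relieved DAX1 repression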
Target sequence (P51843 207-470 limits assumed): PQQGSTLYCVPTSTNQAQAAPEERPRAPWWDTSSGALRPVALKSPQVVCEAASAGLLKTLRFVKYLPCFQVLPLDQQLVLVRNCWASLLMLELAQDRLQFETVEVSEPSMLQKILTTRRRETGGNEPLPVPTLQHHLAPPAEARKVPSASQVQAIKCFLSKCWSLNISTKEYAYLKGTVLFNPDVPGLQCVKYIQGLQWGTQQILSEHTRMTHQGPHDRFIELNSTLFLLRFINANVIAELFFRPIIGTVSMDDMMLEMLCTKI
LXRb hcDAF ctr: activates human LXR-beta, counter-screen for hcDAF-12 agonists; 3,400 tested, under 10 active; shares compounds with hcDAF-12 act; HEK293 Gal4-LXR tk-luc reporter, luminescence, 24 h; normalized: DMSO 0%, positive control 100%; activation, % at 6.8 µM;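 active = mean percent activation of the reporter above a cutoff set as the average over tested compounds plus their standard deviation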
Target sequence (P55055 whole entry, looked up, the tested form may be a part): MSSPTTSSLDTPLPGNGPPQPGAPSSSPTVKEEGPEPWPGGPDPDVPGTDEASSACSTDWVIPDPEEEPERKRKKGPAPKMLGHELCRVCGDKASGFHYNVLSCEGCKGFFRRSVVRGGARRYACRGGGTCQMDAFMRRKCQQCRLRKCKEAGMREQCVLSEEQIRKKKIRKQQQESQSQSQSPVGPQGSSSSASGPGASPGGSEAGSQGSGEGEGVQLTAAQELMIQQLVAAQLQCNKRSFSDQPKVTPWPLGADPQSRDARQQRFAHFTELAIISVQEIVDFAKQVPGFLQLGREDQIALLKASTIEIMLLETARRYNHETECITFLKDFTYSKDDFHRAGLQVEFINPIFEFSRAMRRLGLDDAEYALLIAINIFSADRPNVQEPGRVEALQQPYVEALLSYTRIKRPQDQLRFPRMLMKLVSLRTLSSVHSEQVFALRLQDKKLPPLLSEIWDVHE
hcDAF12 conf: hcDAF-12 agonism, confirmation assay. HEK293 hcDAF-12 lit1-tk-luc reporter, luminescence; % of Δ7-dafachronic acid response. shares compounds with hcDAF-12 act. activation, % at 6.8 µM. 3,400 compounds, 61% hits;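 active = mean activation across triplicate tests above the threshold derived from the earlier primary screen, cut at about 5.5% in these data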
hgDAF12 ag: hgDAF-12 agonism, confirmation assay | activation, % at 6.8 µM | shares compounds with hgDAF-12 ag | 3,300 compounds, 80% hits | HEK293 GAL4-hgDAF12 luciferase reporter, agonist mode; percent of butyrate response;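 active = mean activation over triplicate wells above the hit cutoff derived from the earlier primary screen, cut at about 11% in these data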
LXRb DAF12 ctr: activates human LXR-beta, counter-screen for DAF-12 agonists; shares compounds with hgDAF-12 ag; HEK293 Gal4-LXR luciferase reporter, 24 h; activation, % at 6.8 µM; 3,300 tested, under 10 active; AID 743051;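 active = mean activation of the triplicate above a set limit carried over from the primary screen, none filed active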
Large screens that a line does not name were inactive (follow-up assays come after a bar, where shown).

N/C(=N\OC(=O)CCCc1ccccc1)c1ccccn1	none
O=S1(=O)c2c(cccc2N2CCC[C@H]2CO)O[C@@H]2CCN1C2	none (no result: DAX1 inh-2)
O=C(Nc1nc2ccc(F)cc2s1)c1cccs1	ssDAF-12 act 2.7, hgDAF-12 ag 17.8, hcDAF-12 act 19.3 | LXRb hcDAF ctr inactive | hcDAF12 conf 8.1 | hgDAF12 ag 19.0 | LXRb DAF12 ctr inactive
COc1cc(Br)c(/C=C/c2ccc3cccc(O)c3n2)cc1OC	none
COCCN(Cc1nc(-c2ccc(-c3ccccc3)cc2)oc1C)C(C)C	ssDAF-12 act 1.1, hgDAF-12 ag 15, hcDAF-12 act 10 | LXRb hcDAF ctr inactive | hcDAF12 conf 7.5 | hgDAF12 ag 18 | LXRb DAF12 ctr inactive
CCCC1CCC2(CC1)CCC2OC(=O)Nc1ccc2c(c1)OCO2 (configuration not stated)	none (no result: SMARCA2 act, DAX1 inh-1, DAX1 inh-2)
O=C(CN1C(=O)CCC1=O)Nc1nc(-c2nc3ccccc3s2)cs1	ssDAF-12 act 1.2, hgDAF-12 ag 16.1, hcDAF-12 act 7.6, DAX1 inh-1 4.5 | LXRb hcDAF ctr inactive | hcDAF12 conf inactive | hgDAF12 ag 12.2 | LXRb DAF12 ctr inactive
COc1cc2c(cc1OC)[C@](C)(c1ccccc1)C[C@@H]2NCC=C(C)C	none (no result: DAX1 inh-2)
O=C(CSc1nnc(SCc2cccc3ccccc23)s1)Nc1ccccc1-c1ccccc1	none (no result: DAX1 inh-2)
COc1cc(C=Nn2c(-c3ccccc3F)n[nH]c2=S)ccc1OCc1ccccc1	none (no result: DAX1 inh-2)
CCSc1cc(C)nc2c(-c3ccccc3)cnn12	ssDAF-12 act 2.4, hgDAF-12 ag 18, hcDAF-12 act 13, DAX1 inh-1 4.0 | LXRb hcDAF ctr inactive | hcDAF12 conf 11 | hgDAF12 ag 15 | LXRb DAF12 ctr inactive
COC(=O)c1cccc(-c2ccc(C(c3c(C)[nH][nH]c3=O)c3c(C)[nH][nH]c3=O)o2)c1	none
CC(C)(C)NC(=O)CSc1nnc(NC(=O)c2ccccc2Cl)s1	none
COc1cc(C=C2C(=O)c3ccccc3C2=O)cc(OC)c1OC	none
Cc1ccc(NC(=O)CCC(=O)Nc2ccc(C)cc2)cc1	none
Cn1c(O)c(N=NC(=O)c2ccco2)c2ccccc21	ssDAF-12 act 1.3, hgDAF-12 ag 19, hcDAF-12 act 12, DAX1 inh-1 4.2 | LXRb hcDAF ctr inactive | hcDAF12 conf 14 | hgDAF12 ag 22 | LXRb DAF12 ctr inactive
O=C(COc1ccccc1Cl)Nc1ccc(Cl)cn1	ssDAF-12 act 1.4, hgDAF-12 ag 15.2, hcDAF-12 act 9.0 | LXRb hcDAF ctr inactive | hcDAF12 conf 10.8
Cc1ccn2cc(-c3ccc(Br)cc3)nc2c1	hgDAF-12 ag 14, hcDAF-12 act 12, DAX1 inh-1 3.7 | LXRb hcDAF ctr inactive | hcDAF12 conf 8.4 | hgDAF12 ag 13 | LXRb DAF12 ctr inactive
CCCC1CCC(C(=O)Nn2cnc3ccccc3c2=O)CC1 (configuration not stated)	none
COc1ccc(-c2csc(-n3cccn3)n2)cc1	hgDAF-12 ag 14, hcDAF-12 act 7.0 | LXRb hcDAF ctr inactive | hcDAF12 conf inactive | hgDAF12 ag 18 | LXRb DAF12 ctr inactive
Cc1occc1C(=O)N/N=C/c1ccc(-c2ccccc2)cc1	ssDAF-12 act 1.1, hgDAF-12 ag 19, hcDAF-12 act 7.9 | LXRb hcDAF ctr inactive | hcDAF12 conf inactive | hgDAF12 ag 21 | LXRb DAF12 ctr inactive
COc1ccc2cc(-c3ccccc3)ncc2c1	ssDAF-12 act 1.8, hgDAF-12 ag 16.1, hcDAF-12 act 12.8 | LXRb hcDAF ctr inactive | hcDAF12 conf 13.9 | hgDAF12 ag 20.5 | LXRb DAF12 ctr inactive
CCOc1ccccc1NC(=O)C(OC(=O)C1CC1)c1ccccc1 (configuration not stated)	none
Cc1ccc([C@H](C)NC(=O)C2=C(N)N(S(=O)(=O)c3ccc(C)cc3)C(C(=O)c3ccccc3)C2c2ccccc2Cl)cc1 (some centres not stated)	none (no result: SMARCA2 act, DAX1 inh-1, DAX1 inh-2)
Cc1ccsc1C(=O)N/N=C/C=C/c1ccccc1[N+](=O)[O-]	none
Cc1ccc(-c2nc3ccccc3[nH]2)s1	ssDAF-12 act 1.9, hgDAF-12 ag 19.6, hcDAF-12 act 7.9, DAX1 inh-1 3.8 | LXRb hcDAF ctr inactive | hcDAF12 conf 8.2 | hgDAF12 ag 19.3 | LXRb DAF12 ctr inactive
COC(=O)[C@]12C[C@H](CC(=O)NCCC(C)C)C(=O)N(CCC3=CCCCC3)C1=C[C@H](C(C)(C)C)O[C@@H]2C	none (no result: DAX1 inh-2)
COc1nc(NCCO)nc(Nc2ccc([N+](=O)[O-])cc2)n1	none
Cc1ccc(C(=O)Nc2nc3c(s2)CCCC3)o1	hgDAF-12 ag 13, hcDAF-12 act 11, DAX1 inh-1 3.8 | LXRb hcDAF ctr inactive | hcDAF12 conf 7.0 | hgDAF12 ag 16 | LXRb DAF12 ctr inactive
Cc1ccc(-c2nc(-c3nccc4ccccc34)oc2-c2ccccc2)cc1	hgDAF-12 ag 17.2, hcDAF-12 act 7.7 | LXRb hcDAF ctr inactive | hcDAF12 conf 9.5 | hgDAF12 ag 16.2 | LXRb DAF12 ctr inactive
CCc1ccc(-n2ncc(Cl)c(Oc3ccc(OC)cc3)c2=O)cc1	none (no result: SMARCA2 act, DAX1 inh-1, DAX1 inh-2)
COC(=O)[C@H](C(C)C)N1Cc2nnn(Cc3ccccc3)c2C=CS1(=O)=O	none (no result: DAX1 inh-2)
CSc1ccccc1-c1nnc(-c2ccc(C)cc2)o1	ssDAF-12 act 1.7, hgDAF-12 ag 14.5, hcDAF-12 act 10.3 | LXRb hcDAF ctr inactive | hcDAF12 conf 8.8 | hgDAF12 ag 15.0 | LXRb DAF12 ctr inactive
O=C(Nc1ccc(Cl)cc1)C1=Cc2ccccc2OC1	ssDAF-12 act 1.3, hgDAF-12 ag 18, hcDAF-12 act 9.6 | LXRb hcDAF ctr inactive | hcDAF12 conf 8.0 | hgDAF12 ag 22 | LXRb DAF12 ctr inactive

Screening results (PubChem BioAssay)
